In PubChem BioAssay AID1159580 (chemical genetic matrix, 2015):
Several values for one entry are separate records, joined by “and”; a condition that tells them apart may be missing. Equal entries are not always repeated. The whole screen tested about 5,500 compounds, of which about 2,000 (36%) were called active. About 18% were inconclusive and are not listed. No stated cut-off is given here; in the data, active means normalized growth mostly below about 0.91 (no sharp cut-off); inconclusive means no clear call, values can overlap the other calls; inactive means mostly above about 0.92. Some of the results follow.

Assay: chemical genetic growth profiling, strain panel (AID 1159580);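 further: tested at 20 µM; growth read once vehicle control cultures reached saturation at 30 °C; 1 = growth at the plate median or of vehicle wells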
Settings: growth OD

Measured: normalized growth

CO[C@@H]1C[C@H](O[C@H]2CC[C@]3(C)C4CC[C@]5(C)[C@@H](C6=CC(=O)OC6)CC[C@]5(O)[C@@H]4CC[C@]3(O)C2)O[C@H](C)[C@@H]1O (some centres not stated)
inactive: S. cerevisiae deletion strains, locus YBR021W, strain FUR4, stronger effect = lower value 0.961 | S. cerevisiae deletion strains, locus YBR229C, strain ROT2, stronger effect = lower value 1 | S. cerevisiae deletion strains, locus YCL029C, strain bik1, stronger effect = lower value 1.02 | S. cerevisiae deletion strains, locus YDL035C, strain GPR1, stronger effect = lower value 0.905 | S. cerevisiae deletion strains, locus YDL074C, strain BRE1, stronger effect = lower value 0.987 | S. cerevisiae deletion strains, locus YDL101C, strain DUN1, stronger effect = lower value 1.02 | S. cerevisiae deletion strains, locus YDL134C, strain PPH21, stronger effect = lower value 1 | S. cerevisiae deletion strains, locus YDL185W, strain tfp1, stronger effect = lower value 1.05 | S. cerevisiae deletion strains, locus YDR101C, strain arx1, stronger effect = lower value 1.01 | S. cerevisiae deletion strains, locus YDR162C, strain NBP2, stronger effect = lower value 0.881 | S. cerevisiae deletion strains, locus YDR318W, strain mcm21, stronger effect = lower value 0.987 | S. cerevisiae deletion strains, locus YDR388W, stronger effect = lower value 1 | S. cerevisiae deletion strains, locus YEL061C, strain CIN8, stronger effect = lower value 1.01 | S. cerevisiae deletion strains, locus YER110C, stronger effect = lower value 1.02 | S. cerevisiae deletion strains, locus YER155C, strain BEM2, stronger effect = lower value 1.01 | S. cerevisiae deletion strains, locus YER167W, strain BCK2, stronger effect = lower value 0.95 | S. cerevisiae deletion strains, locus YGL078C, strain dbp3, stronger effect = lower value 0.96 | S. cerevisiae deletion strains, locus YGL086W, strain mad1, stronger effect = lower value 0.935 | S. cerevisiae deletion strains, locus YGL248W, strain PDE1, stronger effect = lower value 1.02 | S. cerevisiae deletion strains, locus YGR078C, strain PAC10, stronger effect = lower value 0.926 | S. cerevisiae deletion strains, locus YGR252W, strain gcn5, stronger effect = lower value 0.844 | S. cerevisiae deletion strains, locus YHR030C, strain SLT2, stronger effect = lower value 1.02 and 1.05 | S. cerevisiae deletion strains, locus YHR079C, strain IRE1 (second series), stronger effect = lower value 1.02 | S. cerevisiae deletion strains, locus YHR079C, strain IRE1, stronger effect = lower value 1.07 | S. cerevisiae deletion strains, locus YHR094C, strain hxt1, stronger effect = lower value 1.02 | S. cerevisiae deletion strains, locus YHR129C, strain ARP1, stronger effect = lower value 1.01 | S. cerevisiae deletion strains, locus YIL066C, strain RNR3, stronger effect = lower value 0.956 | S. cerevisiae deletion strains, locus YIL073C, strain SPO22, stronger effect = lower value 1.04 | S. cerevisiae deletion strains, locus YIR030C, strain dcg1, stronger effect = lower value 1.01 | S. cerevisiae deletion strains, locus YJL095W, strain BCK1, stronger effect = lower value 1.03 and 1.05 | S. cerevisiae deletion strains, locus YJL134W, strain LCB3, stronger effect = lower value 1.01 | S. cerevisiae deletion strains, locus YJL168C, strain set2, stronger effect = lower value 1.02 | S. cerevisiae deletion strains, locus YJL187C, strain SWE1 (second series), stronger effect = lower value 1.04 | S. cerevisiae deletion strains, locus YJR043C, strain POL32, stronger effect = lower value 0.949 | S. cerevisiae deletion strains, locus YJR066W, strain TOR1, stronger effect = lower value 0.987 | S. cerevisiae deletion strains, locus YJR075W, strain HOC1, stronger effect = lower value 0.901 | S. cerevisiae deletion strains, locus YKL009W, strain mrt4, stronger effect = lower value 0.917 | S. cerevisiae deletion strains, locus YKL068W, stronger effect = lower value 0.996 | S. cerevisiae deletion strains, locus YLR039C, strain RIC1, stronger effect = lower value 0.887 | S. cerevisiae deletion strains, locus YLR058C, strain SHM2, stronger effect = lower value 1.01 | S. cerevisiae deletion strains, locus YLR102C, strain apc9, stronger effect = lower value 1.03 | S. cerevisiae deletion strains, locus YLR113W, strain HOG1, stronger effect = lower value 0.964 | S. cerevisiae deletion strains, locus YLR262C, strain YPT6, stronger effect = lower value 0.879 | S. cerevisiae deletion strains, locus YLR268W, strain sec22, stronger effect = lower value 0.95 | S. cerevisiae deletion strains, locus YLR330W, strain CHS5, stronger effect = lower value 1.01 | S. cerevisiae deletion strains, locus YLR342W, strain FKS1 (second series), stronger effect = lower value 0.953 | S. cerevisiae deletion strains, locus YLR371W, strain rom2, stronger effect = lower value 1.05 | S. cerevisiae deletion strains, locus YML016C, strain PPZ1, stronger effect = lower value 1 | S. cerevisiae deletion strains, locus YML032C, strain rad52, stronger effect = lower value 0.988 | S. cerevisiae deletion strains, locus YML124C, strain tub3, stronger effect = lower value 1.02 | S. cerevisiae deletion strains, locus YMR078C, strain ctf18, stronger effect = lower value 1.02 | S. cerevisiae deletion strains, locus YMR263W, strain SAP30, stronger effect = lower value 1.02 | S. cerevisiae deletion strains, locus YMR307W, strain GAS1, stronger effect = lower value 0.815 | S. cerevisiae deletion strains, locus YNL067W, strain RPL9B, stronger effect = lower value 0.99 | S. cerevisiae deletion strains, locus YNL128W, strain TEP1, stronger effect = lower value 0.925 | S. cerevisiae deletion strains, locus YNL153C, strain GIM3, stronger effect = lower value 1.03 | S. cerevisiae deletion strains, locus YNL183C, strain NPR1, stronger effect = lower value 0.988 | S. cerevisiae deletion strains, locus YNL233W, strain BNI4, stronger effect = lower value 0.941 | S. cerevisiae deletion strains, locus YNL250W, strain rad50, stronger effect = lower value 0.964 | S. cerevisiae deletion strains, locus YNL271C, strain bni1, stronger effect = lower value 0.999 | S. cerevisiae deletion strains, locus YNL298W, strain CLA4, stronger effect = lower value 0.944 | S. cerevisiae deletion strains, locus YNL307C, strain MCK1, stronger effect = lower value 1.02 | S. cerevisiae deletion strains, locus YNL322C, strain KRE1, stronger effect = lower value 0.999 | S. cerevisiae deletion strains, locus YNR052C, strain pop2, stronger effect = lower value 1.02 | S. cerevisiae deletion strains, locus YOL012C, strain htz1 2.27 | S. cerevisiae deletion strains, locus YOL147C, strain pex11, stronger effect = lower value 1.02 | S. cerevisiae deletion strains, locus YOR061W, strain CKA2, stronger effect = lower value 1.01 | S. cerevisiae deletion strains, locus YOR069W, strain VPS5, stronger effect = lower value 1.01 | S. cerevisiae deletion strains, locus YOR136W, strain idh2, stronger effect = lower value 0.983 | S. cerevisiae deletion strains, locus YOR144C, strain elg1, stronger effect = lower value 1.01 | S. cerevisiae deletion strains, locus YOR231W, strain MKK1, stronger effect = lower value 1.05 | S. cerevisiae deletion strains, locus YOR316C, strain cot1, stronger effect = lower value 1.02 | S. cerevisiae deletion strains, locus YPL055C, strain LGE1, stronger effect = lower value 0.877 | S. cerevisiae deletion strains, locus YPL256C, strain CLN2, stronger effect = lower value 1.11 | S. cerevisiae deletion strains, locus YPR119W, strain clb2, stronger effect = lower value 1.02 | S. cerevisiae deletion strains, locus YPR141C, strain kar3, stronger effect = lower value 1.02 | S. cerevisiae deletion strains, locus YPR163C, strain tif3, stronger effect = lower value 0.993 | S. cerevisiae deletion strains, locus YPR167C, strain met16, stronger effect = lower value 0.934 | S. cerevisiae deletion strains, strain wtn01, stronger effect = lower value 0.921
active: S. cerevisiae deletion strains, locus YAL013W, strain DEP1, stronger effect = lower value 0.869 | S. cerevisiae deletion strains, locus YDL192W, strain arf1, stronger effect = lower value 0.888 | S. cerevisiae deletion strains, locus YDR502C, strain sam2, stronger effect = lower value 0.893 | S. cerevisiae deletion strains, locus YGR135W, strain pre9, stronger effect = lower value 0.865 | S. cerevisiae deletion strains, locus YHR200W, strain rpn10, stronger effect = lower value 0.92 | S. cerevisiae deletion strains, locus YIL125W, strain kgd1, stronger effect = lower value 0.926 | S. cerevisiae deletion strains, locus YKL085W, strain MDH1 (second series), stronger effect = lower value 0.897 | S. cerevisiae deletion strains, locus YKL085W, strain MDH1, stronger effect = lower value 0.897 | S. cerevisiae deletion strains, locus YKR001C, strain vps1, stronger effect = lower value 0.76 | S. cerevisiae deletion strains, locus YLR418C, strain cdc73, stronger effect = lower value 0.651 | S. cerevisiae deletion strains, locus YMR223W, strain ubp8, stronger effect = lower value 0.889 | S. cerevisiae deletion strains, locus YOR184W, strain ser1, stronger effect = lower value 0.606 | S. cerevisiae strains, strain wild type, stronger effect = lower value 0.899
